# Screening data as filed in PubChem BioAssay.
# aDG glyco act: activators of alpha-DG glycosylation, primary screen, uHTS, Pro5-aDG cells, AlphaScreen | alpha-DG glycosylation AlphaScreen (IIH6); 0% Pro5, 100% B10-LARGE cell signal | activation, % at 10 µM | hit rate 0.22% among 360,000;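 active = activation of at least 8% versus controls, or a plate z-score of at least 8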;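 also: Pro5 are CHO cells carrying HIG-tagged alpha-DG that lacks glycosylation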
# NPR2 activator: human GC-B receptor activators, primary screen, HEK293 GC-B cells, cGMP TR-FRET, EC30 CNP | Atrial natriuretic peptide receptor 2 (Homo sapiens), P20594 | 0% at EC30 CNP, 100% saturating CNP | activation, % at 10 µM | hit rate 0.11% among 370,000;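 active = activation at 10 µM reaching about 35% in either raw or pattern-adjusted values, limit read from the data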
# Target sequence (P20594 whole entry, looked up): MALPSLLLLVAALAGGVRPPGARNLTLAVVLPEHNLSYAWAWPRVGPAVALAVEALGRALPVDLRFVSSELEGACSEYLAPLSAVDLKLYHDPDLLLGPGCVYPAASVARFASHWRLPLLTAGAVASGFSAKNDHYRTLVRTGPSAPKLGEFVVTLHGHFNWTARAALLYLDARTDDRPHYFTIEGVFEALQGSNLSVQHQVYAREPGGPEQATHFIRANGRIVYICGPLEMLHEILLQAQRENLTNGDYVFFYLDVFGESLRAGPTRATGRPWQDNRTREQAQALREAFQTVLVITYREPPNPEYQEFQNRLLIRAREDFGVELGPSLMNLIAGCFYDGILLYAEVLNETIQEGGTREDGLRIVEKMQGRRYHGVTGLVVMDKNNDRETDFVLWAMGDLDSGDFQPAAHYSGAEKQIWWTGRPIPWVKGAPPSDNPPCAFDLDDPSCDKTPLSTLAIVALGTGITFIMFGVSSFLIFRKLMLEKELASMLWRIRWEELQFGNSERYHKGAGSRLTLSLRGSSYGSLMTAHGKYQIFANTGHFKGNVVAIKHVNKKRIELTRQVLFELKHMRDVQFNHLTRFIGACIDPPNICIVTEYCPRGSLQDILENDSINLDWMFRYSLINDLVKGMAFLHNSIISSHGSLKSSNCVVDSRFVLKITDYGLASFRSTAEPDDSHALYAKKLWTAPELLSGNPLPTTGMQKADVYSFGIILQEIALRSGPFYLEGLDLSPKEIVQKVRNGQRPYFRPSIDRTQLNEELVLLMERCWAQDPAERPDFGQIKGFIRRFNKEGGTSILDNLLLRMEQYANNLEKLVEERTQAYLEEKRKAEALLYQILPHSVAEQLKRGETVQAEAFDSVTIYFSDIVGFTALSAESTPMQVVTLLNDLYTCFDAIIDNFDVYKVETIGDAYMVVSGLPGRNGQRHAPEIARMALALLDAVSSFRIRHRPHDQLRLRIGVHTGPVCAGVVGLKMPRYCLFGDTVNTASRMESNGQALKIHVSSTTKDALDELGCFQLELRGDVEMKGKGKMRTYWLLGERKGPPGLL
# HSF-1 act: HSF-1 activators, primary screen, NIH3T3-HGL cells, MG132 stress, luminescence, single point; NIH3T3-HGL HSF-1 luciferase reporter, 8 h; 100% = twice DMSO control signal; activation, % at 9 µM; hit rate 1.7% among 300,000;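 active = mean replicate activation of at least 50% with a set share of replicates each reaching 50%; inconclusive = only one of those two conditions met; inactive = mean below 50% and too few replicates reaching it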;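 also: 0% = median of the neutral control wells and 100% = twice that signal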
# Dyrk1A ADPGlo: rat Dyrk1A kinase inhibitors, primary screen, biochemical, single point, plate reader | Dual specificity tyrosine-phosphorylation-regulated kinase 1A (Rattus norvegicus), Q63470 | ADP-Glo luminescence, NFATc1 peptide | inhibition, % at 12.5 µM | hit rate 0.43% among 310,000; in the data active = inhibition above about 50%;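 also: plate controls were vehicle with enzyme for no effect and no enzyme for full effect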
# GC-A act: GC-A stimulated cGMP production enhancers – HEK293 GC-A cells, cGMP TR-FRET, EC30 ANP, primary screen. hit rate 0.14% among 370,000. activation, % at 10 µM. 0% at EC30 ANP, 100% saturating ANP; in the data active = activation above about 40%
# HSF1 inhib: HSF1 inhibitors in luciferase reporter cells, primary screen, cell-based, NIH3T3, luminescence. NIH3T3-HGL HSE-luciferase, MG132-induced, luminescence 8 h; stronger effect = lower value. AID 2098, 2009. hit rate 0.77% among 300,000. activity change, negative = inhibition, % at 7.5 µM (by protocol);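 active = more than half of replicate wells show activity change below -50%, luminescence cut by over half; inconclusive = some wells, but at most half, below -50%; inactive = no replicate well below -50%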;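 also: luciferase reports HSF-1 transcriptional activity via heat shock element; 0% = median of DMSO wells and -100% = zero luminescence signal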
# * marks the source's active call; other numbers are inactive results; ? = inconclusive; / = no result given. The list is not random: actives were taken first. Their share in the collection is about 2.5%.
SMILES,aDG glyco act,NPR2 activator,HSF-1 act,Dyrk1A ADPGlo,GC-A act,HSF1 inhib
CCC1Nc2ncnc(N3CCCCC3)c2N(Cc2ccc(Cl)cc2)C1=O (stereo unspecified),0,-8,/,0,-7,/
Cc1[nH]c2ccccc2c1C(C[N+](=O)[O-])c1cccc(O)c1 (stereo unspecified),0,-2,-4,1,-3,1
CC(C)C(C(=O)NCc1ccccc1)N(CC1CCCO1)C(=O)CNS(=O)(=O)c1ccccc1 (stereo unspecified),0,-2,83*,-4,2,36
Cc1ccc2c(c1)nnn2C1CCN(C(=O)C23CC4CC(CC(C4)C2)C3)CC1,0,-4,-2,4,4,-5
CC(=O)/C(=N\Nc1ccccc1)Sc1cccc2cccnc12,0,-4,187*,1,-1,167
Cc1ccc(NC(=O)c2snc3ccc(Cl)cc23)cc1C,0,-10,56*,-5,-3,25
COc1cc(C=NNC(=O)CN2CCN(Cc3ccc(C)cc3)CC2)cc(OC)c1O,/,0,/,/,-2,/
O=C(NCCC1=CCCCC1)c1ccc([N+](=O)[O-])cc1,0,1,53*,2,1,23
CCC(CC)C(=O)Nc1nnc(SCC(=O)NC2CCCCC2)s1,0,-1,5,0,1,5
CS(=O)(=O)N1CCN(C(=O)Cc2ccc(Br)cc2)CC1,0,3,-2,-2,1,-5
Cc1ccn(CCC(=O)NC2CCCc3c2cnn3-c2cccc(C)c2C)n1 (stereo unspecified),0,8,2,-7,5,3
CCOC(=O)c1cc2cc(OC)ccc2nc1C,0,-26,11,3,-1,-4
O=C(Nc1ccccc1Cl)C1CCCN1C(=O)OCc1ccccc1 (stereo unspecified),0,3,-1,-16,0,2
O=C(c1cc(COc2ccc(F)cc2Cl)on1)N1CCCCCC1,0,-2,60*,-2,1,46
COc1cc(SSc2cc(OC)cc([N+](=O)[O-])c2N)c(N)c([N+](=O)[O-])c1,0,-4,88*,4,-1,38
COc1ccc(Cc2c(C3CCCCC3)nc3ccc(C)cn23)c(C)c1,/,5,/,/,-1,/
COc1ccccc1N1CCN(C(c2ccc(F)cc2)c2nnnn2C(C)C)CC1 (stereo unspecified),0,0,7,4,1,1
S=C(c1ccc(-c2ccc(Cl)c(Cl)c2)o1)N1CCOCC1,0,/,59*,3,/,37
CC(Oc1ccc(Cl)cc1Cl)c1nc(-c2ccc(NC(=O)c3ccncc3)cc2)no1 (stereo unspecified),4,-4,25,1,-2,15
CCc1ccc(/C=C2\Oc3cc(OC(=O)N4CCOCC4)ccc3C2=O)cc1,1,-4,-81,0,-10,-76*
CCOc1ccc(/C=C(\C#N)C(=O)c2c(C)[nH]c3ccccc23)cc1OC,0,5,11,4,11,0
CC(OC(=O)CN(C)S(=O)(=O)c1ccc(Cl)cc1)C(=O)Nc1ccc(N2CCOCC2)cc1 (stereo unspecified),0,3,9,1,0,0
CCN(CC)c1ccc(C(=O)NNC(=O)c2cccn2C)cc1,0,4,55*,-4,2,18
C/C(CC(=O)Nc1ccc(Cl)c(Cl)c1)=N\NC(=O)C(=O)N1CCCCC1,0,-4,54*,5,-3,43
CC1CC(C)CN(C(=O)COC(=O)/C=C/c2ccco2)C1 (stereo unspecified),0,2,/,-3,0,/
SMILES,aDG glyco act,NPR2 activator,HSF-1 act,Dyrk1A ADPGlo,GC-A act,HSF1 inhib
COc1cccc(OC)c1C(=O)NNC(=O)c1cccc(COc2ccc3c(c2)CCC3)c1,0,5,-58,2,11,-57*
Cc1cc(N2CCCC2)nc2ccc(NC(=S)NCCCN3CCC(C)CC3)cc12,0,-7,54*,2,1,14
CCOC(=O)c1nnn(CC(=O)NC(=O)Nc2ccc(F)cc2)c1C(=O)OCC,0,-9,-78,14,5,-72*
COc1ccc(/C=C(\C#N)C(=O)NCc2ccccc2)cc1O,0,-5,18,-2,4,7
CCOc1c2ccc(C(=O)NCc3ccccc3OC)cc2nn1CC,0,-2,-74,6,0,-66*
COc1ccccc1C(=O)n1nc(-c2ccco2)nc1SC,0,7,11,6,11,-4
O=[N+]([O-])c1ccc2nc(-c3ccccc3)oc2c1,0,-2,62*,3,6,24
CCCCSc1nc2c([nH]1)c(=S)n(C)c(=O)n2C,0,37*,/,/,34,/
Oc1ccc(C2C[C@H]3CC[C@@H]2C3)cc1O (stereo partly specified),0,-1,90*,1,6,80
CCOC(=O)C1=NN(c2ccc(C)cc2)C2(S1)SC(C(C)=O)=C(C)N2c1ccccc1 (stereo unspecified),0,-9,62*,0,-2,22
Nc1ncnc2c1nc(Sc1ccc(Cl)cc1)n2[C@@H]1O[C@@H]2COP(=O)(O)O[C@H]2[C@H]1O,0,0,-19,5,7,-9
Nc1c(Br)c(=O)[nH]c(=O)n1-c1ccc(F)cc1,0,2,3,0,4,-2
O=c1c(OCc2ccccc2)cccn1Cc1ccccc1,0,0,/,/,0,/
COc1cccc(-c2cnc(C(O)c3cccc(CN4CCCCC4)c3)[nH]2)c1 (stereo unspecified),0,1,/,/,-1,/
Cc1ccc(NS(=O)(=O)c2cc(C(=O)N3CCc4ccccc4C3)ccc2Cl)cc1,0,-6,67*,-1,-1,31
CN(C(=O)c1ccco1)c1nc(-c2ccccc2)cs1,0,-6,76*,-3,0,32
Cc1ccc(S(=O)(=O)N(C)c2ccc(C)c([N+](=O)[O-])c2)cc1,0,-3,70*,-3,-7,30
C/C(=N/NC(=O)c1cc2ccccc2cc1O)c1ccco1,0,-1,93*,-6,3,95
CC(C)(C)c1ccc(OCC(=O)NCC(c2cccs2)N2CCOCC2)cc1 (stereo unspecified),1,1,9,0,-1,5
Cc1ccc(CNC(=O)Cn2ccc3ccccc3c2=O)o1,0,0,64*,-1,2,13
Cc1ccc(C2NNC(=O)C2NC(=O)c2ccccc2)cc1 (stereo unspecified),0,/,65*,-5,/,35
COc1ccc(OCCN(C)Cc2c(O)ccc3ccccc23)cc1,0,-2,130*,-1,-2,99
CCNC(=S)N/N=C/c1ccc(-c2ccccc2)o1,0,18,81*,9,20,49
